Source: PubChem BioAssay (NCI)
This is part of a sample that, as a whole, favours compounds with a hit. Of some 83,000 tested, about 20% had one in any assay.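 A percent growth of 40 corresponds to 60% growth inhibition; 0 means no net growth; -100 means all cells died. Active threshold: below 10.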 A number with no mark means an inactive call. Active and inactive are the calls of the source.

system: SF-268 CNS; assay: NCI-60 one-dose screen, 48 h (100 = growth as untreated, 0 = no growth, -100 = all killed); details: 10 µM unless noted

SMILES	growth
O=c1oc2c(cnc3ccccc32)cc1-c1cccc(Cl)c1	98.8%
CCOC(=O)c1c(C)nc2c(c1N)C(=O)C(=O)N2Cc1ccc(OC)cc1	64.7%
CCNC(=O)N1CCc2c(Br)c3c(c(OC)c2C1Cc1ccc(OC)cc1)OCO3 (stereo not given)	43.5%
COc1cc2c(c(OC)c1OC)CCC(c1cccc(C(=O)Nc3ccc(Br)cc3)c1)O2 (stereo not given)	76.6%
OC1CSSC1Cn1cnc2c(Nc3ccc(OCc4cccc(F)c4)c(Cl)c3)ncnc21 (stereo not given)	-41.5% (active)
Cc1ccc(OCCOCCOCCOc2ccc(C)n(O)c2=S)c(=S)n1O	29%
C=CN(C(=O)N1CCN(c2cc3c(cc2F)c(=O)c(C(=O)O)cn3C2CC2)CC1)c1nc(-c2ccc(Cl)cc2)cs1	44.7%
C#CCOc1cccc(Nc2ncnc3cc(NC(=O)CCl)ccc23)c1	-55.8% (active)
Cc1nc2ccccc2c(/C=C/c2ccc(F)cc2)c1C(=O)/C=C/c1ccccc1	37.9%
COc1cc(/C=C/C(=O)N2CCN(C(=O)c3cc(OC)c(OC)c(OC)c3)CC2)ccc1OCCCOc1cc2c(cc1OC)C(=O)N1CCC[C@H]1C=N2	2.8% (active)
O=C(NC1CCC(Br)CC1)C1CCCC(S(=O)(=O)NC2CCCCC2)C1 (stereo not given)	20.8% [25 µM]
COc1cc(/C=C/c2cn[nH]c2-c2ccc(C)cc2)cc(OC)c1OC	49.2%
COc1ccc(C/C(C)=C(\c2ccc(Cl)cc2)c2ccc(OCCN3CCCC3)cc2)cc1	86.5%
CN(C)Cc1ccc(NC(=O)c2cncc(C#Cc3cnc(N)c4ncccc34)c2)cc1C(F)(F)F	55.9%
COC(=O)c1c(C)nc(C)c2c1C(=O)C=C(NCc1ccccc1)C2=O	78.8%
N#CSc1c[nH]c2ccc(/C=C/C(=O)/C=C(O)/C=C/c3ccc4[nH]cc(SC#N)c4c3)cc12	35.5%
Cc1ccc(-c2nc(SCC(=O)N3CCN(c4cc5c(cc4F)c(=O)c(C(=O)O)cn5C4CC4)CC3)nc(Cl)c2C#N)cc1	93.5%
COC(=O)/C=C1/SC(=NCc2ccccc2)N(CCc2c[nH]c3ccccc23)C1=O	90.3%
C=C(C)[C@@H]1CC[C@]2(C(=O)N3CCN(C)CC3)CC[C@]3(C)[C@H](CC[C@@H]4[C@@](C)(CCC(=O)O)[C@H](C(=C)C)CC[C@]43C)[C@@H]12	80.6%
Nc1[nH]nc2nc(-c3ccccc3)n3c4ccccc4nc3c12	107%

SMILES	growth
CN1CCOCCN(C)Cc2ccc3ccc(cc3c2)CN(C)CCOCCN(C)Cc2ccc3ccc(cc3c2)C1	84.9%
COc1ccc(/C=N/Nc2c3ccccc3nc3ccccc23)cc1	96%
C=C1C(=O)O[C@H]2[C@H]1CC/C(CNC(=O)Cc1c[nH]c3ccccc13)=C\CC[C@@]1(C)O[C@@H]21	51.2%
COc1ccc2c(c1)CC[C@@H]1[C@@H]2CC[C@]2(C)c3c(cc(C#N)c4c3sc3ccccc34)C[C@@H]12	100%
O=C(c1c[nH]c2ccccc12)c1n[nH]c(=S)n1-c1ccc([N+](=O)[O-])cc1	95.4%
Cc1c2cnccc2c(C)c2c1c1cc(CO)ccc1n2C	-28.8% (active)
COc1cc(-c2nccc3[nH]c(-c4cccc5[nH]ccc45)nc23)cc(OC)c1OC	34.2%
Clc1ccc(-c2nc(C(Cl)Cl)nc3cc(-c4ccccc4)nn23)cc1	41.7%
CC1=Nc2cnc(Nc3ccc(N4CCCCC4)cc3)nc2Nc2ccccc21	91.2%
CN(C)c1ccc([C@@H](C(=O)Nc2cccc([N+](=O)[O-])c2)N(C(=O)c2cc3ccccc3[nH]2)c2cccc([N+](=O)[O-])c2)cc1	97.4%
O=C(CSc1nnnn1-c1ccccc1)Nc1ccc(Oc2ccccc2)cc1	101%
COc1cc(/C=C/C(=O)c2cccc(-n3cc(-c4ccc(Cl)cc4)[nH]c3=O)c2)ccc1O	71.7%
Oc1c(CN2CCC(N3CCOCC3)CC2)cc(Cc2cc(CN3CCC(N4CCOCC4)CC3)c(O)c3ncccc23)c2cccnc12	25.5%
c1ccc2cc(Cn3cc(CSc4nc5ccccc5s4)nn3)ccc2c1	95.8%
CN(C)Cc1cc(C(C)(C)C)cc(Br)c1O	104%
CCN(CC)CCOc1ccc(/C(=C(\C)Cc2ccc(OC)cc2)c2ccc(OC(=O)NCc3ccccc3)cc2)cc1	73.7%
C=C1C(=O)O[C@H]2[C@H]1CC/C(COC(=O)NCc1ccc(Cn3c(=O)sn(-c4ccc(I)cc4)c3=O)cc1)=C\CC[C@@]1(C)O[C@@H]21	87.1%
O=c1oc2ccccc2cc1-c1nn(-c2ccccc2)cc1-c1nn[nH]n1	103%
O=c1oc2c(cc1-c1ccccc1)c(=O)[nH]c1ccccc12	100%
CC1=C(Cl)C(=O)c2cc(C)ccc2C1=O	88%
